Potency and outcome data for 38 molecules are collected here from PubChem BioAssay (NCATS).

Structures are written as SMILES. Several values for one entry are separate records, joined by “and”; a condition that tells them apart may be missing. Equal entries are not always repeated. Records with an inconclusive call do not appear. Entries that show only a call come without a potency. A structure can be active in one record and inactive in another. Activity calls are given as the source filed them. Unless noted, calls follow the shape of the dose curve; as a rule, active = well fitted curve in the direction sought with a large enough effect; inconclusive = small, poorly fitted or top-dose-only effect, or another doubt; inactive = no such curve, though single readings can be large; an effect the other way counts as inactive or inconclusive.

A short description of assay [1]: Primary qHTS for inhibitors of nuclear receptor binding SET domain protein 2 (NSD2) in an RCH-ACV wild type WT cells (2C) (AID 1645877). Also: nearly all actives have a fitted effect of over 70% in size. Also: potency is read from the fitted curve at half-maximal effect.
Assay [2] is described as follows: NCATS anti-infectives library activity on HEK293 viability as a counter-qHTS vs the C. elegans viability qHTS (AID 1745854). The method in brief:
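HEK293 cells, 1500 per well, exposed 24 hr at 37C in 5% CO2 to compounds in a 1:5 titration, up to 41.7 uM final. Viability read as CellTiter-Glo luminescence after 10 min at room temperature.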

Assay [3] is described as follows: Viability counterscreen for antagonist of constitutive androstane receptor (CAR) against the NCATS DSHEA and TCM libraries (AID 1794837).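 Also: compound exposure lasted 24 h before viability reading.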 The procedure, abridged: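 HepG2-CYP2B6-hCAR cells (2,500/well) were allowed to attach for 5 h, then exposed to compounds with 48 uM CITCO for 24 h at 37C. Viability was read by CellTiter-Fluor fluorescence after 1 h.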
A short description of assay [4]: Viability counterscreen for agonist of constitutive androstane receptor (CAR) against the NCATS DSHEA and TCM libraries (AID 1794838).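 Also: HepG2 cells with CYP2B6 reporter and hCAR plus 0.75 µM PK11195 antagonist.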 The procedure, abridged:
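HepG2-CYP2B6-hCAR cells (2,500/well) attached 5 h, then got compounds plus 0.75 uM PK11195 final. After 24 h at 37C, viability read by CellTiter-Fluor fluorescence (Ex/Em 405/540 nm).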

Assay [5] deals with Rap guanine nucleotide exchange factor 3 (Homo sapiens) (UniProt O95398). In words: Confirmatory qHTS for antagonist of cAMP-regulated guanine nucleotide exchange factor 3 (EPAC1) (AID 1645880). Also: nearly all actives have a fitted effect of over 55% in size. The method in brief:
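Nucleotide exchange uses 100 nM EPAC1, 250 nM RAP1B-BODIPY-GDP and 50 uM GDP, with compounds in a concentration-titration series. After 5 min at room temperature, fluorescence (480 nm ex/540 nm em) is read every 5 min for 30 min. Data are normalized to control ATA and DMSO.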

Assay [6] shares this target. Nature of the assay: Confirmatory qHTS for agonist of cAMP-regulated guanine nucleotide exchange factor 3 (EPAC1) (AID 1645881).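 Also: EPAC1 catalysed release of BODIPY-GDP from Rap1B seen as fluorescence loss; nearly all actives have a fitted effect of over 75% in size.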
The target of assay [7] is Rap guanine nucleotide exchange factor 4 (Homo sapiens) (UniProt Q8WZA2). In words: Confirmatory qHTS for agonist of cAMP-regulated guanine nucleotide exchange factor 4 (EPAC2) (AID 1645884).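 Also: nucleotide exchange releases bodipy-GDP from Rap1 and this lowers its fluorescence; nearly all actives have a fitted effect of over 65% in size.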
Assay [8] has the same target. Nature of the assay: Confirmatory qHTS for antagonist of cAMP-regulated guanine nucleotide exchange factor 4 (EPAC2) (AID 1645885). Also: nearly all actives have a fitted effect of over 25% in size. Also: potency is read from the fitted curve at half-maximal effect.
Assay [9] deals with Rap guanine nucleotide exchange factor 3 (Homo sapiens) (UniProt O95398). Nature of the assay: Counterscreen qHTS for antagonist of cAMP-regulated guanine nucleotide exchange factor 3 (EPAC1) (AID 1645888).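 Also: fluorescence loss as bound BODIPY-GDP is released from Rap1B.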 The method in brief:
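Rap1B–BODIPY-GDP (250 nM) with 50 uM GDP; compounds pin-transferred to 9.74 nM–152 uM final (activator) or from 7.32 nM upwards (inhibitor). Fluorescence Ex/Em 480/540 nm read at 5 and 30 min, then after adding cAMP or buffer, at room temperature.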

Assay [10] is described as follows: NCATS anti-infectives library activity on the primary C. elegans qHTS viability assay (AID 1745855; calls by dose curve). The following applies: C. elegans worm area imaging, day 7; at 41.8 µM (top of the series). The method in brief: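 Viability is taken from GFP fluorescence of PE254-GFP-FLuc C. elegans imaged by laser cytometry over 7 days. Ten L1 worms per well grow at 21 °C on TOP10 E. coli capsules with titrated compound; levamisole marks toxicity.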

Chain of Rap guanine nucleotide exchange factor 4 (Homo sapiens) (Q8WZA2 whole entry, looked up): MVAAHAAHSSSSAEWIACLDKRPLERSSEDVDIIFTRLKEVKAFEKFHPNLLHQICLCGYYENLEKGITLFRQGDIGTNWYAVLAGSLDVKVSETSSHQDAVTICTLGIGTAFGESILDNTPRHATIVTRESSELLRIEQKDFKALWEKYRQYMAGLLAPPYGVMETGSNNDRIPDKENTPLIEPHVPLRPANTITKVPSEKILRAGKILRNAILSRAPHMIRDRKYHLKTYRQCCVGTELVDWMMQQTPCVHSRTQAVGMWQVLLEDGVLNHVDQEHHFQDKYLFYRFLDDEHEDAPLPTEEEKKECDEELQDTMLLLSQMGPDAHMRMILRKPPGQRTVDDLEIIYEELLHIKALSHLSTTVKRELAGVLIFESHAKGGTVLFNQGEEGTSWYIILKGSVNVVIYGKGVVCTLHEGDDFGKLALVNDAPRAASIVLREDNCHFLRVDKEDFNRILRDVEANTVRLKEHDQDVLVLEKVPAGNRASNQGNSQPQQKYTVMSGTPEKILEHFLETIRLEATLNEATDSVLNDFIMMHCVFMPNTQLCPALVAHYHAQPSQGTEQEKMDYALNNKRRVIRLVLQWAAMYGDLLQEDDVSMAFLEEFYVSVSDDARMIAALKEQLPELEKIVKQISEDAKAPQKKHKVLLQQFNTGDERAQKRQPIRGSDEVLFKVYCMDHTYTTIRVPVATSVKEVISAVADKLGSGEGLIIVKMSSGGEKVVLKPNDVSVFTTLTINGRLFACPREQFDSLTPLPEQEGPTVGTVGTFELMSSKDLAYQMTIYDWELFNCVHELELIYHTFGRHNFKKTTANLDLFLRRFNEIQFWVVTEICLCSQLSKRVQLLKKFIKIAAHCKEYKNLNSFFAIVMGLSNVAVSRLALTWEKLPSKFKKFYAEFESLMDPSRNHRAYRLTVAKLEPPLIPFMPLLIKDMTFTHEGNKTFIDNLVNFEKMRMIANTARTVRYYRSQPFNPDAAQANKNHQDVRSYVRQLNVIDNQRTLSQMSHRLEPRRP
Chain of Rap guanine nucleotide exchange factor 3 (Homo sapiens) (O95398 whole entry, looked up): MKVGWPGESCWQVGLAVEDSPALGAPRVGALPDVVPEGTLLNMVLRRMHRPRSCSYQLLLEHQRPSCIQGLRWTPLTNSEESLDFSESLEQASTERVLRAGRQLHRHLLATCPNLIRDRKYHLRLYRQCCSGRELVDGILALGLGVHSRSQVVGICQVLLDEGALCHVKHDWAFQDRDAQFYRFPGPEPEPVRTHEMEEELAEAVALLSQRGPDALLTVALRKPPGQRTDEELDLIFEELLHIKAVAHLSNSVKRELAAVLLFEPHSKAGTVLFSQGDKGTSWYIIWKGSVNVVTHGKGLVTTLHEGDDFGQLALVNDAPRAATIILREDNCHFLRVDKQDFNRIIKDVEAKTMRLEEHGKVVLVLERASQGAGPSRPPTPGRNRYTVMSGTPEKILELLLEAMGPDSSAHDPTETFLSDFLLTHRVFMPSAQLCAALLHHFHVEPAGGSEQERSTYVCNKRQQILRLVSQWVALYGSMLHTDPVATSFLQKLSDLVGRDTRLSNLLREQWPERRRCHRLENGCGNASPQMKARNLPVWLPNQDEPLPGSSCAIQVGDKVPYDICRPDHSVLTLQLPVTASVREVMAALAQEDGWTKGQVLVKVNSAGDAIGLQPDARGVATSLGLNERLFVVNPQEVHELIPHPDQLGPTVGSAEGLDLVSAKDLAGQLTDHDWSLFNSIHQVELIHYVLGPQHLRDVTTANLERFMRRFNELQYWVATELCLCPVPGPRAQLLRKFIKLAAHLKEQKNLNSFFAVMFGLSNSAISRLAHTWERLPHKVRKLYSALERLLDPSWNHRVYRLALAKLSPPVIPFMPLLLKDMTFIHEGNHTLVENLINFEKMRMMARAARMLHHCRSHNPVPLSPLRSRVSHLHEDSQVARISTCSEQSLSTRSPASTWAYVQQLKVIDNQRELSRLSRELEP

With `Nc1ccc(C(=O)Oc2ccccc2)c(O)c1`, the Potency entry in assay [1] was “inactive”. On the same count and under the same terms, then `CC(O)CCCCn1c(=O)c2c(ncn2C)n(C)c1=O` (stereo not given), with “inactive”.

`OCc1ccc(Cl)cc1Cl`: the molecule was called inactive in [2]. `CC(C)=CCC[C@@](C)(O)[C@H]1CC=C(C)CC1`: the molecule was called inactive in assay [3] and in assay [4]. For the molecule `Cc1ccc(C(C)C)c(O)c1`, in assay [1], the Potency entry was “inactive”. The molecule was called inactive in [3] and in assay [4]. In the case of `NS(=O)(=O)c1cc2c(cc1C(F)(F)F)NCNS2(=O)=O`, the Potency result in assay [1] was “inactive”. Still for that read-out and setting: the result for `CCCCCCCC(=O)OCC(COC(=O)CCCCCCC)OC(=O)CCCCCCC` reads “inactive”. Regarding `Cc1cc(O)cc(C)c1Cl`, the Potency result in [1] is “inactive”. Moreover, the molecule was called inactive in assay [2]. As to `O=C(/C=C/c1ccccc1)OCc1ccccc1`, in assay [1], the Potency result was “inactive”. Still for that read-out and setting: then `CC(=O)N[C@@H](Cc1ccc(O)cc1)C(=O)O`, with “inactive”; and `CC(=O)[C@@]1(O)CC[C@H]2[C@@H]3C[C@H](C)C4=CC(=O)C=C[C@]4(C)[C@@]3(F)[C@@H](O)C[C@@]21C`, with 3 nM (active). With `CCN[C@H]1CN(CCCOC)S(=O)(=O)c2sc(S(N)(=O)=O)cc21`, the Potency entry in assay [1] is “inactive”. The call in assay [2] was inactive. Take `Cc1ccccc1N=Nc1ccc(N=Nc2c(O)ccc3ccccc23)c(C)c1`: the Potency result in assay [1] was “inactive”. Same read-out and setting: then `NC(=O)CCCCC1CCSS1` (stereo not given), with “inactive”. As for `COc1ccc2cc(CCC(C)=O)ccc2c1`, the Potency entry in assay [1] was “inactive”. The molecule was called inactive in assay [5], in assay [6], in assay [7], in assay [9] and in [2]. For the same molecule, the Potency in assay [8] was 8.79 µM (active) and inactive. `O=C(CN1CCNCC1)NC1CCCCC1`: the Potency result in [1] was “inactive”.

`O=C(O)CCCc1ccccc1`: in assay [2], the outcome was inactive.

As for `O=C(O)CCCCC1CCSS1` (stereo not given), the molecule was classed as inactive in assay [2]. Consider `CC(C)=CCC/C(C)=C/CO`, for which, in [1], the Potency entry was “inactive”. Same read-out and setting: then `CCCCCOC(=O)Nc1nc(=O)n([C@@H]2O[C@H](C)[C@@H](O)[C@H]2O)cc1F`, with “inactive”. As to `NCc1ccc(S(N)(=O)=O)cc1`, the molecule was classed as inactive in assay [2] and in [10].

`NC(=O)NC1NC(=O)NC1=O` (stereo not given): the Potency entry in assay [1] and in [8] was “inactive” in each case. Further, the call in [5], in [6], in assay [7], in assay [3] and in assay [4] was inactive. Turning to `CC1CCN(CCCC(=O)c2ccc(F)cc2)CC1`, in assay [1], the Potency entry is “inactive”. Take `CC1(C)[C@@H](OC(=O)CCC(=O)O)CC[C@]2(C)[C@H]3C(=O)C=C4[C@@H]5C[C@@](C)(C(=O)O)CC[C@]5(C)CC[C@@]4(C)[C@]3(C)CC[C@@H]12`: in assay [1], the Potency entry is “inactive”. The molecule was called inactive in assay [5], in [6] and in assay [7]. Also, the Potency in assay [8] was 4.21 µM (active) and 4.13 µM (active).

Take `CN1C(C)(C)CCCC1(C)C`: in assay [1], the Potency entry was “inactive”.

`CCCCCCCCCCCCCCCCCCO`: the Potency result in [1] is “inactive”. Still for that read-out and setting: then `CCN(CC)S(=O)(=O)c1ccc(C(=O)O)cc1`, with “inactive”. Still for that read-out and setting: then `COc1ccccc1OC(=O)Oc1ccccc1OC`, with “inactive”. For the molecule `CC(=O)N[C@H]1[C@H]([C@H](O)[C@H](O)CO)OC(C(=O)O)=C[C@@H]1N=C(N)N`, the Potency entry in [1] is “inactive”. For the same molecule, the call in assay [2] was inactive. Turning to `CC(=O)N(CC(O)CO)c1c(I)c(C(=O)NCC(O)CO)c(I)c(C(=O)NCC(O)CO)c1I` (stereo not given), in assay [1], the Potency result is “inactive”.

With `C=CCOc1ccccc1OCC(O)CNC(C)C` (stereo not given), the call in assay [2] was inactive. Take `CN1C(=O)CC(c2ccccc2)C1=O` (stereo not given): the Potency entry in assay [1] was “inactive”.

For the molecule `OCC(O)CS` (stereo not given), the Potency result in assay [1] is “inactive”. On to `O=c1[nH]c(=O)n([C@H]2C[C@H](O)[C@@H](CO)O2)cc1I`, for which the Potency in assay [1] is 2.99 µM (active) and 662 nM (active). Besides, the outcome in assay [2] was inactive. Consider `Nc1ncnc(Nc2ccccc2)n1`, for which the Potency result in [1] is “inactive”. On to `CCOC(=O)[C@H](CCc1ccccc1)N[C@@H](C)C(=O)N1Cc2cc(OC)c(OC)cc2C[C@H]1C(=O)O`, for which the Potency result in assay [1] was “inactive”. The outcome in [2] and in [10] was inactive. Regarding `O=C1c2cccc(O)c2C(=O)c2c(O)cccc21`, the Potency entry in [1] is “inactive”. In addition, the molecule was called inactive in assay [2]. As to `CN(C/C=C/C#CC(C)(C)C)Cc1cccc2ccccc12`, the Potency entry in [1] is “inactive”.
